According to PubChem BioAssay (NCATS):
“And” between values parts separate entries of the source, which are not always exact repeats. Identical values can stand only once. Results filed as inconclusive are left out. Values without a mark were called inactive. The source made the active and inactive calls. Calls follow the shape of the dose curve; as a rule, active = well fitted inhibition curve with a large enough effect in the repeat runs; inconclusive = weak or mixed curves; inactive = flat fitted curve, though single readings scatter.

What follows are compounds tested against Cytochrome P450 2D6 (Homo sapiens) (UniProt P10635) (assay: Cytochrome P450 family 2 subfamily D member 6 (CYP2D6) small molecule antagonists: luciferase biochemical (cell-free) qHTS assay (AID 1645840; also: nearly all actives have a fitted effect of over 55% in size)). Details: P450-Glo CYP2D6 enzyme, luciferin luminescence, 1 h; series mostly up to 57.4 µM; activity change, negative = inhibition: at the top concentration.
Description: National Center for Advancing Translational Sciences [NCATS] Assay Overview: Cytochrome P450 (CYP) enzymes are membrane-bound hemeproteins that play a key role in metabolism of drugs and xenobiotics. Assaying the effect of chemicals on CYP isozymes is useful to minimize the adverse drug reactions and toxicities in drug development process. Chemical compounds were tested for their effect on CYP enzyme activities by using P450-Glo (TM) screening systems (Promega Corporation, Madison, WI). These systems provide a luminescent method containing proluciferin substrates and are converted to luciferin products by CYP isozymes. The luciferin products formed are detected with a luciferin detection reagent, and the amount of light produced is proportional to CYP activity. P450-Glo (TM) CYP2D6 screening system (Catalog. No. V9890) was used to detect the compounds that interfere in CYP2D6 activity.
Assay Protocol Summary: Two ul of enzyme-substrate mix was dispensed into medium binding white/solid 1536-well plates (Greiner Bio-One North America Inc., Monroe, NC) using a Flying Reagent Dispenser (FRD, Aurora Discovery, San Diego, CA). […] The assay plates were incubated at room temperature for 10 min. Then 2 ul of NADPH regeneration solution was added to each well of the assay plates using an FRD and incubated at room temperature for 1 h. The reaction was stopped by adding 4 ul of detection reagent using an FRD and after 20 min incubation at room temperature, the luminescence signal was measured using a ViewLux plate reader (Perkin Elmer, Shelton, CT). Data were expressed as relative luminescence units.
% is scaled to controls: 0 for no effect and ±100 for the full control effect; potency is read from the fitted curve at half-maximal effect.

Sequence of Cytochrome P450 2D6 (Homo sapiens) (P10635 whole entry, looked up): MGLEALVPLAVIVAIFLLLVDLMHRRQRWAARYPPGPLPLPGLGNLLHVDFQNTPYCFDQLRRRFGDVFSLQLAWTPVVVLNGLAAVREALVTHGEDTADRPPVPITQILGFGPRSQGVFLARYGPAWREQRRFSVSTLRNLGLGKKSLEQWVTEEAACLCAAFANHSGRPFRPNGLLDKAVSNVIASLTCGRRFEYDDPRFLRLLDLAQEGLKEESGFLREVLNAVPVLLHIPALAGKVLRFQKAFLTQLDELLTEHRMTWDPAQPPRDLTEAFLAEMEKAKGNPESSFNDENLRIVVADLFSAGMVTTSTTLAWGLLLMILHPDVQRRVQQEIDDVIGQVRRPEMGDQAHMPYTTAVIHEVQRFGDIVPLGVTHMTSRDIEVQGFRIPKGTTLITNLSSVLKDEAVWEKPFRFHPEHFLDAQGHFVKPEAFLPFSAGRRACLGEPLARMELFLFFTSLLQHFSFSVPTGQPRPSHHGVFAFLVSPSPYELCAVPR

Question: For `COC(=O)N1CCN(Cc2cccc(NC(=O)Nc3ccc(C)nc3)c2F)CC1`, which “activity change, negative = inhibition” value is on record?
Answer: Its value is -23.1%.

Question: Which “activity change, negative = inhibition” value does the source give for `CN(C)c1ccc(-c2nc3ncc(Cl)c(N4CCN(CC(=O)Nc5nccs5)CC4)c3[nH]2)cc1` here?
Answer: The value was -2.25%.

Question: Which Potency does the source give for `C[C@@]1(c2cc(-c3cncnc3)c(F)cc2F)CCSC(N)=N1` here?
Answer: The Potency was 6.74 µM (active).

Question: `CSc1cccc(Nc2ncc3cc(-c4c(Cl)cccc4Cl)c(=O)n(C)c3n2)c1` was tested. Which “activity change, negative = inhibition” value did it give?
Answer: Its value is -0.276%.

Question: `O[C@@H](COc1cccc2ncccc12)CN1CCN(C2c3ccccc3[C@@H]3[C@H](c4ccccc42)C3(F)F)CC1` (stereo not given in full) was tested. Which Potency did it give?
Answer: The Potency was 13.8 µM (active) and 10.7 µM (active).

Question: `Clc1ccc(COC(Cn2ccnc2)c2ccc(Cl)cc2Cl)c(Cl)c1` (stereo not given) was tested. Which Potency did it give?
Answer: The Potency was 1.07 µM (active).

Question: With `COc1ccc(-c2cc3nccn3c(Nc3ncccc3C(N)=O)n2)cc1OC` as the compound, how does the “activity change, negative = inhibition” value read?
Answer: Its value is 2.58%.

Question: For `Cc1cc(-c2ncc(CC(=O)Nc3ccc(-c4cnccn4)cn3)cc2C)ccn1`, which “activity change, negative = inhibition” value is on record?
Answer: Its value is 2.93%.

Question: For `CC1(COc2ccc3c(c2)ncn3-c2ccc3cccc(N4CCC(N)CC4)c3n2)COC1`, which Potency is on record?
Answer: Its Potency is 15.1 µM (active).

Question: For `Cc1cnc(-c2cc(N3CCN(C(=O)CCS(C)(=O)=O)CC3)ncc2Cl)c(C)c1`, which “activity change, negative = inhibition” value is on record?
Answer: The value was 12%.

Question: For `CCN1C[C@H](C)n2c(c(O)c3c(=O)n(Cc4ccc(F)c(Cl)c4)nc(C(=O)NC)c32)C1=O`, which Potency is on record?
Answer: The Potency was “inactive”.

Question: How did the Potency turn out when `CN1CCc2c(n(Cc3ccc(C(=O)NO)cc3)c3ccccc23)C1` was run?
Answer: The Potency was 6.74 µM (active).

Question: For `CNC(=O)c1c(-c2ccc(F)cc2)oc2cc(N(CCO)S(C)(=O)=O)c(C3CC3)cc12`, which “activity change, negative = inhibition” value is on record?
Answer: The value was 4.02%.

Question: For `CC(C)(O)CC(=O)NCCn1ccc2ncnc(Nc3ccc(Oc4cccc(C(F)(F)F)c4)c(Cl)c3)c21`, which Potency is on record?
Answer: The Potency was 12 µM (active).

Question: With `COc1cc(Nc2nc3ccccc3nc2NS(=O)(=O)c2ccc(NC(=O)c3ccc(C)c(OC)c3)cc2)cc(OC)c1` as the compound, how does the “activity change, negative = inhibition” value read?
Answer: The value was 23.9%.

Question: For `COc1ccnc(CS(=O)c2nc3ccc(OC(F)F)cc3[nH]2)c1OC` (stereo not given), which Potency is on record?
Answer: The Potency was 5.49 µM (active) and 16.9 µM (active).

Question: `Cc1nn(Cc2ccccc2Cl)c(C)c1CN(C)CC(O)COc1ccc(Cl)cc1` (stereo not given) was tested. Which Potency did it give?
Answer: The Potency was 0.536 µM (active).

Question: How did the Potency turn out when `Cc1cnc(Nc2cccc(CN3CCOCC3)c2)nc1Nc1cccc(S(=O)(=O)NC(C)(C)C)c1` was run?
Answer: Its Potency is 15.1 µM (active).

Question: Which “activity change, negative = inhibition” value does the source give for `COc1ccc(-c2ccc3ncc4c(c3c2)n(-c2ccc(N3CCNCC3)c(C(F)(F)F)c2)c(=O)n4C)cn1` here?
Answer: The value was -4.05%.

Question: With `NS(=O)(=O)c1ccc(Nc2nc(OCC3CCCCC3)c3[nH]cnc3n2)cc1` as the compound, how does the Potency read?
Answer: Its Potency is 19 µM (active).

Question: Which Potency does the source give for `CNC1CCC(N(Cc2cccc(-c3ccncc3)c2)C(=O)c2sc3ccccc3c2Cl)CC1` (stereo not given) here?
Answer: The Potency was 4.25 µM (active).

Question: `O=C(Nc1cccc2c(=O)cc(-c3nn[nH]n3)oc12)c1ccc(OCCCCc2ccccc2)cc1` was tested. Which Potency did it give?
Answer: Its Potency is 15.5 µM (active).

Question: How did the Potency turn out when `Nc1ncnc2c1c(-c1cccc(OCc3ccccc3)c1)cn2C1CC(CN2CCC2)C1` (stereo not given) was run?
Answer: The Potency was 12 µM (active).

Question: `CN(C)CCOc1cc(-c2cn[nH]c2)ccc1NC(=O)C1COc2ccccc2O1` (stereo not given) was tested. Which Potency did it give?
Answer: Its Potency is 2.68 µM (active).

Question: `O=C(O)CCNc1cc(N2CCc3ccccc3CC2)nc(-c2ccccn2)n1` was tested. Which activity change, negative = inhibition did it give?
Answer: The activity change, negative = inhibition was 10.8% [at 11.5 µM].

Question: For `COc1nccc(-c2c(-c3ccc(F)cc3)ncn2C2CCC(O)CC2)n1` (stereo not given), which “activity change, negative = inhibition” value is on record?
Answer: Its value is -2.51%.

Question: Which Potency does the source give for `C[C@H](c1ccc(F)cc1CCCC(=O)O)N(c1cc(F)ccc1F)S(=O)(=O)c1ccc(Cl)cc1` here?
Answer: Its Potency is 16.9 µM (active).

Question: For `CC(C)C[C@@H](C(=O)N[C@H](C(=O)OC1CCCC1)c1ccccc1)[C@H](O)C(=O)NO`, which “activity change, negative = inhibition” value is on record?
Answer: The value was 0.374%.

Question: Which Potency does the source give for `Nc1ccc(-c2ccc3ncc4ccc(=O)n(-c5cccc(C(F)(F)F)c5)c4c3c2)cn1` here?
Answer: Its Potency is 23.9 µM (active).

Question: `c1cc(OCCN2CCCCC2)cc(-c2n[nH]c3ccc(-c4ncn[nH]4)cc23)c1` was tested. Which Potency did it give?
Answer: Its Potency is 15.1 µM (active).

Question: For `Cc1cccc(Nc2nc(N[C@@H]3CCCC[C@H]3N)ncc2C(N)=O)c1`, which Potency is on record?
Answer: Its Potency is 15.1 µM (active).

Question: How did the Potency turn out when `O=C(Nc1cccc(C(F)(F)F)c1)Nc1cc(S(=O)(=O)NC2CC2)ccc1-c1ccsc1` was run?
Answer: The Potency was 5.35 µM (active).

Question: `CC[C@H](C)C(=O)O[C@H]1C[C@H](O)C=C2C=C[C@H](C)[C@H](CC[C@@H](O)C[C@@H](O)CC(=O)O)[C@H]21` was tested. Which “activity change, negative = inhibition” value did it give?
Answer: The value was -0.234%.

Question: With `Cn1c(=O)c(-c2c(Cl)cccc2Cl)cc2cnc(Nc3cccc(C(=O)O)c3)nc21` as the compound, how does the “activity change, negative = inhibition” value read?
Answer: The value was 7.24%.

Question: For `Cc1csc(-c2nnc(Nc3ccc(Oc4ncccc4-c4ccnc(N)n4)cc3)c3ccccc23)c1`, which “activity change, negative = inhibition” value is on record?
Answer: Its value is -2.47%.

Question: For `CC(C)CNc1ccnc(NCc2csc(-c3ccccc3)n2)n1`, which Potency is on record?
Answer: The Potency was 1.2 µM (active).

Question: Which Potency does the source give for `c1ccc(-c2oc3ncnc(NC[C@@H]4CCCO4)c3c2-c2ccccc2)cc1` here?
Answer: Its Potency is 10.7 µM (active).

Question: `Cc1ccc2c(c1)c1c(n2CCc2ccc(C)nc2)CCN(C)C1` was tested. Which Potency did it give?
Answer: Its Potency is 8.49 µM (active).

Question: `Cc1ccccc1-n1c(Cn2nc(-c3cccc(O)c3)c3c(N)ncnc32)nc2cccc(C)c2c1=O` was tested. Which “activity change, negative = inhibition” value did it give?
Answer: The value was -23.1%.

Question: `CCCCC[C@H](O)C=C[C@H]1[C@H](O)CC(=O)[C@H]1CC=CCCCC(=O)O` was tested. Which “activity change, negative = inhibition” value did it give?
Answer: The value was 11.5%.
